Assay outcomes as filed in PubChem BioAssay.
A selection: hits, their analogues and other compounds. The true share with any hit is near 22%.
Shiga toxin inh = Shiga toxin inhibition; Vero cells, Shiga toxin protein synthesis inhibition reporter; AID 2315; inhibition, % at 38.7 µM; actives 9.2% (n = 290,000); in the data active means inhibition mostly above about 28%, no sharp cut-off; inactive means mostly below about 43%; further: 0% is about no effect
LmPK inhibitor = LmPK (Leishmania mexicana) enzyme inhibition; purified LmPK, Kinase-Glo ATP luminescence, 1 h; Potency, µM (top dose mostly 57.5 µM), without a hit: at the highest dose activity change, negative = inhibition, hits mostly inhibitors; actives 0.37% (n = 290,000); further: potency means the concentration at half of the fitted maximal effect; on the % scale 0 is the no-effect control and ±100 the full control effect
Target sequence (Q27686 whole entry, looked up): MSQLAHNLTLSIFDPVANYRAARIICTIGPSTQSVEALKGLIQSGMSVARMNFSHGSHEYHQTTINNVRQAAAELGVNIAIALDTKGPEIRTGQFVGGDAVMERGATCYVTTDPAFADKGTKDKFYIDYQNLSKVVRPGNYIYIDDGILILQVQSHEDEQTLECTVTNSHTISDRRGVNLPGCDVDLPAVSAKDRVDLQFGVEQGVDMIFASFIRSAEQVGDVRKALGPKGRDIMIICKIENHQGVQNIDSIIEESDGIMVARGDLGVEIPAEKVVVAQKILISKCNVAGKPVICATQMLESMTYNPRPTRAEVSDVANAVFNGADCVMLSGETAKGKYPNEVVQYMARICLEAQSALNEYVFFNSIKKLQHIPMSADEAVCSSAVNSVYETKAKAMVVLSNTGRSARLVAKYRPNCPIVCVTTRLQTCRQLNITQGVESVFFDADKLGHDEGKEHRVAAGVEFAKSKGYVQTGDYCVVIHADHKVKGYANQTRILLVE
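Screened at intermediate enzyme activity to detect both inhibitors and activators: LmPK at 0.1 nM, with a 0.5 nM enzyme column as activation reference. PEP 0.5 mM, ADP 0.1 mM; ATP detected by luminescence after 1 h.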
Cycloheximide cs = affects cycloheximide protein synthesis inhibition readout, counter-screen | actives 12% (n = 300,000) | AID 2314 | max response, % | cell reporter, cycloheximide protein synthesis inhibition counterscreen; in the data active means max response mostly above about 13%, no sharp cut-off; inactive means mostly below about 14%; further: read at 38.3 µM for the half of the compounds with a filed dose; 0% is about no effect
Pf growth 96h = P. falciparum growth inhibition at 96 hours. AID 504834. actives 6.9% (n = 320,000). Potency, µM (top dose mostly 28.7 µM), inactives show at the top dose activity change, negative = inhibition, most hits filed as inhibitors. P. falciparum luciferase reporter growth, 96 h; further: potency means the concentration at half of the fitted maximal effect; on the % scale 0 is the no-effect control and ±100 the full control effect
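Infected RBCs, 2% Hct / 0.05% parasitemia final; luciferase-reporter P. falciparum; cpd 96 h, 37 C, 5% CO2; luciferase detection reagent; luminescence.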
Pf growth 48h = P. falciparum growth inhibition at 48 hours (one generation); P. falciparum luciferase growth in erythrocytes, 48 h; Potency, µM (highest dose often 28.7 µM), for inactives: top-dose activity change, negative = inhibition, usual class: inhibitors; actives 5.9% (n = 310,000); AID 504832; further: potency means the concentration at half of the fitted maximal effect; on the % scale 0 is the no-effect control and ±100 the full control effect
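In quantitative HTS format, infected erythrocytes bearing luciferase-reporter parasites were treated for a single generation at 37 C. Luminescence after adding detection reagent served as the growth measure.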
Active calls of the source: *; u = inconclusive; x = not tested or not shown; [ ] = dose if it differs, or a comment. Unless noted, the call rests on the fitted dose curve; in most records, active means well fitted inhibition curve with a large enough effect; inconclusive means small, poorly fitted or top-dose-only effect, or another doubt; inactive means no such curve, though single readings can be large or run the other way.

SMILES	Shiga toxin inh	LmPK inhibitor	Cycloheximide cs	Pf growth 96h	Pf growth 48h
Cc1cnc(NC(=O)/C=C/c2ccc(Br)o2)s1	81*	-2%	16*	35%	111%
CON(C)S(=O)(=O)NC(=O)C1=C(N2CCCC2)COC1=O	x	x	x	u	22%
CC1C/C(=N/Nc2nc3ccccc3[nH]2)CC(C)(C)C1 (centres undefined)	69*	-1%	33*	2.1µM*	3.7µM*
Clc1cnc(N/N=C/c2cccs2)c(Cl)c1	128*	-4%	36*	u	77%
COc1cc(/C=N/n2cnnc2)ccc1OCCOc1ccccc1	-3	0%	-4	-9%	5%
N#C/C(=C\c1cc(Cl)cc(Cl)c1O)C(=O)NC1CCCCC1	16	-6%	1	u	u
Cc1cc(C)n(-c2ccc(C(=O)Nc3cccc([N+](=O)[O-])c3)cc2)n1	26	20%	11	-26%	-17%
COc1ccc(CNc2ccc3c(c2)ncn3C)cc1OC	-6	-5%	-1	14%	1%
Cc1csc(N2CCc3ccccc32)n1	27	-2%	23*	32%	14%
Cc1ccccc1OCC(=O)Nc1ccc2c(c1)C(=O)N(CCC(=O)O)C2=O	-24	-12%	-3	0%	26%
CCOCc1cc(CN2CCCC(CNC(=O)c3ccco3)C2)ccc1OC (centres undefined)	14	2%	0	20%	u
CC1=NNC(=O)/C1=C\c1cn(-c2ccccc2)nc1-c1ccccc1	-25	-2%	-9	-9%	u
CCN(CC(=O)Nc1cccc(S(=O)(=O)N2CCCC2)c1)CC(=O)Nc1ccccc1OC	13	0%	-4	9.3µM*	u
Nc1nc(SCc2ccc(F)cc2)ns1	69*	-4%	40*	3%	-4%
S=c1nc(-c2ccccc2)n(Cc2ccco2)c2c1CCCC2	-12	-1%	-1	-5%	-1%
COc1ccccc1/C=C/C=N/NC(=O)c1cnccn1	64*	-3%	35*	u	27%
Cc1noc(C)c1-c1ccc2ncnc(NCc3cccc(F)c3)c2c1	-4	x	1	x	x
C/C(=N\NC(=O)CN1CCN(S(=O)(=O)c2ccc(C)cc2)CC1)c1ccncc1	-6	-1%	-1	u	18%
Cc1cc(C(=O)CCC(=O)Nc2ncccc2O)c(C)s1	x	x	x	51%	26%
CN1c2ccccc2C(=O)N2CCc3c([nH]c4ccccc34)C21 (centres undefined)	23	x	1	x	x
CNC(=O)N1c2ccccc2CCc2ccccc21	10	-1%	-2	u	u
Cc1ccccc1NC(=O)Cc1nc(-c2c[nH]c(C(=O)N3CCCC3)c2)cs1	x	x	x	10µM*	9.3µM*
O=C(N/N=C/c1ccccc1)C(=O)N/N=C/c1ccccc1	20	-4%	-7	2%	15%
O=C(Nc1ccc2snnc2c1)N1CCSCC1	20	-3%	9	-5%	11%
CCOC(=O)COn1c(-n2nc(C)cc2C)nc2ccccc2c1=O	13	-6%	2	1.5µM*	3.7µM*
SMILES	Shiga toxin inh	LmPK inhibitor	Cycloheximide cs	Pf growth 96h	Pf growth 48h
O=[N+]([O-])c1ccc(/C=N/Nc2ncc(Br)cn2)cc1	-7	-2%	-3	u	16%
O=C(CSc1nc2c(c(=O)n1-c1ccc(Cl)cc1)SCC2)Nc1nccs1	-8	-9%	-2	-8%	5.2µM*
CN(CC(=O)O/N=C(\N)c1ccccn1)S(=O)(=O)c1ccccc1	44*	-4%	17	56%	12%
C=CCN(CC=C)C(=O)c1c(OC)cccc1OC	-15	1%	-3	3%	3%
O=C(/C=C/c1ccco1)Nc1scc(-c2ccccc2)c1C(=O)O	29	-19%	22*	213%	u
COc1ccc(-c2cn[nH]c2C)cc1OC	-4	3%	-1	8%	11%
COc1ccc(-n2nc(C(=O)NCC(=O)Nc3cc(C)ccc3OC)c3ccccc3c2=O)c(OC)c1	3	3%	-2	u	12µM*
Cc1ccc(N=C/C(C(=O)C(F)(F)F)=C(\O)c2ccco2)cc1Cl	106*	0%	60*	41%	1%
O=S1(=O)[C@H]2C[C@@H]3CC[C@]2(CN1Cc1cccc(F)c1)O3	1	-4%	-5	2%	-1%
CC(=O)c1ccc(NC(=O)CSc2ccc3nnc(-c4ccccn4)n3n2)cc1	-8	7%	-2	u	u
C=CCc1cc(/C=C2/NC(=O)N(CC(=O)OC)C2=O)cc(OC)c1O	-17	-4%	-4	u	u
Cc1cccc(C2=N/C(=C\c3cccnc3)C(=O)O2)c1	-3	7%	1	22%	9%
Cc1ccc(-c2cc3nn(-c4ccccc4)c(N)c3c(=O)o2)cc1	76*	5%	40*	81%	34%
COc1cccc(OCC(=O)N2CCCc3ccccc32)c1	26	0%	37*	7%	18%
O=C(CN1CC(=O)Nc2ccccc21)Nc1ccc(F)c(F)c1	75*	7%	30*	u	39%
COc1nccnc1NS(=O)(=O)c1ccc(N/C=C2\CCCCC2=O)cc1	-3	10%	-1	u	6%
CCOC(=O)CN1C(=O)C(Sc2n[nH]c(-c3ccccc3)n2)CCc2ccccc21 (centres undefined)	-6	1%	-7	5.9µM*	x
Cc1cccc(-c2ncc(S(=O)(=O)C(C)(C)C)c(N)n2)c1	30	1%	11*	164%	160%
Clc1cccc(CN2CCN(c3ncccn3)CC2)c1Cl	14	-6%	-2	13µM*	19%
CCN(CC)S(=O)(=O)c1ccc(C(=O)Nc2nnc(CSC)o2)cc1	-2	2%	-3	u	u
CCCCn1c(SCc2nc3ccccc3s2)nc2ccccc2c1=O	-10	-1%	-3	0%	2%
COc1cccc(C(=O)OCC(=O)Nc2cc(C)c(C)cc2[N+](=O)[O-])c1	12	0%	-3	-12%	10%
CCn1c(C)nc2cc(C(=O)NNC(=O)CCC3CCCCC3)ccc21	-6	0%	6	14%	14%
CCOC(=O)/C(C#N)=C\C=C1C=CN(C)C=C1	63*	-11%	35*	212%	157%
CC12CCC(C(=O)Nc3ccncc3)(CC1O)C2(C)C (centres undefined)	-15	0%	2	5%	-10%
CCSc1nc(N)nc(-c2cccs2)c1C#N	68*	2%	31*	58%	54%
O=C(CSc1nnc(NC(=O)c2ccccc2Cl)s1)NC1CC1	61*	-8%	39*	u	95%
